This passage reports activity change results from PubChem BioAssay AID651724 (National Center for Advancing Translational Sciences (NCATS), 2012).

SMILES strings stand for the structures. Screen size: about 340,000 compounds; about 1,700 (0.5%) were called active. Roughly 2% stayed inconclusive and do not appear here. This is one part of a sample in which actives are shown more often than they occur. Cut-off read from the data, not from the text of the source: active = activity change below about -65%; inconclusive = mostly about -30% to -63%; inactive = weaker than that.
% is set by controls: 0 for no effect and ±100 for the full control effect.

The experiment has as its system CtBP / adenovirus E1A interaction (AlphaScreen). Put plainly: qHTS Assay for Inhibitors of the CtBP/E1A Interaction. To be noted: AlphaScreen GST-E1A/His-CtBP binding, 1536-well; active compounds read low. In outline:
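AlphaScreen with 125 nM GST-E1A and 125 nM His-CtBP (5X stocks) in Tris pH 8.0, 300 mM NaCl, BSA, Tween 20, TCEP. Compounds preincubated 2 h at 37 deg C, then glutathione donor/nickel acceptor beads added for 1 h at 37 deg C in dark.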
A general note: qHTS replaces the single test concentration by a dilution series.
For `COCC1CCCCN1C(=O)c1cc(COc2ccc(C)c(C)c2)on1` (configuration not stated), the activity change is -0.436% (inactive).
Next, `O=C(NC1CCCCC1)C(c1cc2ccccc2o1)n1c(=O)c(-c2ccco2)nc2ccccc21` (configuration not stated): 6.62% (inactive); `O=C(CSc1nc2ccccc2o1)N/N=C/c1ccccc1C(=O)O`: -92.7% (active).
`O=C(Nc1ccc(C(=O)O)cc1)/C(=C/c1ccc([N+](=O)[O-])cc1)NC(=O)c1ccccc1`: the activity change is -2.48% (inactive).
Next, `CCN(CC)C(=O)C1=C(C)N(Cc2ccc(F)cc2)C(=O)C(CC(=O)NCc2cccc3ccccc23)C1` (configuration not stated): -2.72% (inactive); `O=S(=O)(c1cccc(C(F)(F)F)c1)N1c2ccccc2-n2cccc2C1c1cccnc1` (configuration not stated): 1.4% (inactive).
As to `COc1cc(C(=O)CCc2ccc3c(c2)OCO3)cc(OC)c1OC`, the activity change was 2.78% (inactive).
Next, `Cc1cccc(-n2cnc(C(=O)Nc3cccnc3)c2)n1`: 3.1% (inactive); `OC[C@@H]1CN(Cc2ccc(-c3ccccc3)cc2)C[C@H](n2cnc3c(NC4CCCC4)ncnc32)O1`: -10.7% (inactive).
The figure for `COc1cc(NC(=O)c2cc(-c3ccc(F)cc3OC(C)C)n[nH]2)cc(OC)c1OC` is -4.63% (inactive).
Next, `NC(=S)NN=Cc1ccc(OC(=O)COc2cc(Cl)c(Cl)cc2Cl)cn1`: -89.3% (active); `CCCCCc1c(-c2cccc(Br)c2)ncn1CCc1ccccc1OC`: -0.685% (inactive).
Regarding `C[C@@H]1CN([C@@H](C)CO)C(=O)c2cc(Br)cnc2O[C@H]1CN(C)Cc1ccc(-c2ccccc2)cc1`, the activity change is -2.2% (inactive).
The figure for `Clc1cccc(Cc2c(-c3cccc(Cl)c3)nc3ccc(Cl)cn23)c1` is 0.333% (inactive); for `O=C(Cn1ncc2c3ccccc3n(Cc3ccccc3)c2c1=O)NCc1ccccn1` it is -0.706% (inactive).
For `Cc1c(Cl)c([N+](=O)[O-])nn1Cc1ccc(C(=O)N/N=C\c2cc(Cl)ccc2O)o1`, the activity change was -70.3% (active).
Next, `CC(C)c1cc(CN2CCOCC2)cc(C(C)C)c1O`: 4.14% (inactive); `CCOC(=O)c1cc(-c2sc(NC(=O)c3ccccc3)nc2C)n(-c2ccc(Br)cc2)n1`: 0% (inactive).
In the case of `CC1(C(=O)NS(=O)(=O)c2ccccc2)CCN1C(=O)Cc1ccc(-c2ccccc2)cc1` (configuration not stated), the activity change was 1.02% (inactive).
Consider `C#CCN(C[C@@H]1[C@@H](OC(=O)NC2CC2)[C@@H](OC(=O)NC2CC2)Cn2c(=O)ccc(=O)n21)S(=O)(=O)c1ccc(C)cc1`, for which the activity change is 3.71% (inactive).
For the compound `COC(=O)[C@@]12C[C@@H](CC(=O)N3CCC(c4ccccc4)CC3)C(=O)N(Cc3ccccc3)C1=CCC(C)(C)C2`, the activity change is 0.365% (inactive).
Next, `CC(C)N=C1CCCC1C(=S)SSC(=S)C1CCCC1=NC(C)C` (configuration not stated): -5.04% (inactive).
Next, `O=C(/C=C/c1ccccc1)Oc1coc(CSc2ncccn2)cc1=O`: -92.2% (active); `O=C1c2cccc3cccc(c23)C(=O)N1CCCCCc1n[nH]c(=S)o1`: -82.2% (active).
The figure for `CN(C)CCNC(=O)c1ccc(-c2cn3c(-c4ccc(Oc5ccccc5)cc4)cnc3cn2)cc1` is -7.14% (inactive).
With `O=C1c2ccccc2C(=O)c2c1cccc2N1CCN(CCO)CC1`, the activity change was -25.7% (inactive).
Next, `COC(=O)c1ccc(NC(=O)CSc2nc(N)c(NC(=O)c3ccc(Br)o3)c(=O)[nH]2)cc1`: -65.1% (active); `COc1ccc(NC(=O)C2Cc3c(-c4ccc(Cl)cc4)ccnc3O2)cc1` (configuration not stated): 1.32% (inactive); `CCOc1ccc(N2C(=O)CSC2=NC#N)cc1`: -0.654% (inactive).
Next, `Cc1ccc(NC(=O)CSc2nnc(CNC(=O)c3ccccc3F)o2)cc1Cl`: -15.1% (inactive); `COc1ccc(CC(=O)Nc2ccccc2NC(=O)c2ccco2)cc1OC`: 5.07% (inactive); `Oc1c(CN2CCN(c3ccc(F)cc3)CC2)cc(Cl)c2cccnc12`: -85.8% (active).
With `COc1ccc(NC(=O)CCCNC(=O)Cn2cnc3sc4c(c3c2=O)CCCC4)cc1OC`, the activity change is 20.4% (inactive).
Next, `COc1ccc(NC(=O)CCC(=O)Nc2cc(OC)c(NC(=O)c3ccco3)cc2OC)c(OC)c1`: -87.4% (active).
The figure for `COc1ccc(CC(N)c2csc(NC(=O)Nc3ccc(C(C)C)cc3)n2)cc1` (configuration not stated) is -13.2% (inactive); for `CCCNC(=O)C1(C)CCN(Cc2csc(-c3ccc(Cl)cc3)n2)C1` (configuration not stated) it is -2.56% (inactive).
With `Cc1c2cnn(CC(=O)NCc3ccccn3)c(=O)c2c(C)n1Cc1ccc(Cl)cc1`, the activity change is -67.4% (active).
With `Oc1c(C(c2ccccn2)N2CCOCC2)ccc2cccnc12` (configuration not stated), the activity change is -81.3% (active).
The figure for `O=C(NCCOc1ccccc1)c1ccccc1F` is 0.486% (inactive).
Next, `COc1ccc(CN2CCC(C)(Oc3cccc(F)c3)C2)c2ccccc12` (configuration not stated): -13.7% (inactive); `Cc1ccc(CN2CCN(c3ncccn3)CC2)c(C)c1`: -0.239% (inactive).
Next, `COc1ccc(C/C(C)=N/NC(=O)c2cc(C)oc2C)cc1`: 8.03% (inactive).
In the case of `CSCCC(NC(=O)c1ccco1)C(=O)Nc1cc(C)ccn1` (configuration not stated), the activity change is 0.873% (inactive).
On to `COc1cccc(NC(=S)NCc2ccccn2)c1`, for which the activity change was -9.96% (inactive).
Take `COc1ccc(/C=N/Nc2ncnc3sc4c(c23)CCCC4)cc1O`: the activity change is -87.1% (active).
Consider `COc1cccc(-c2cnc3c(NC(C)=O)cc(-c4cc(F)ccc4OC)cn23)c1`, for which the activity change is -20.8% (inactive).
For `COC(=O)c1ccccc1N=NNc1ccc([N+](=O)[O-])cc1`, the activity change was -2.76% (inactive).
On to `NC(c1csc(NC(=O)Nc2cccc(C(F)(F)F)c2)n1)C1CCCCC1` (configuration not stated), for which the activity change was -2.68% (inactive).
The figure for `COC(=O)[C@@]12C[C@@H](CC(=O)NCc3cccc(C(F)(F)F)c3)C(=O)N(Cc3ccco3)C1=CCC(C)(C)C2` is -3.58% (inactive); for `CC1CCN(S(=O)(=O)c2nnc(NC(=O)COc3ccccc3F)s2)CC1` it is 1.46% (inactive); for `C[C@@H]1CN([C@@H](C)CO)C(=O)CCCn2nncc2CO[C@H]1CN(C)C(=O)Nc1ccc(C(F)(F)F)cc1` it is -18.9% (inactive).
`O=[N+]([O-])c1ccccc1S(=O)(=O)Nc1cccc2cccnc12`: the activity change was -78.7% (active).
Next, `CC(C)(C)Cc1c(C2CCCCC2)nc2ccc(Br)cn12`: 10.7% (inactive); `COc1ccc(/C=N/NC(=O)c2ccncc2)cc1CN1CCCc2ccccc21`: 13.2% (inactive).
For the compound `CC(C)n1ncc2c(C(=O)N3CCN(Cc4cccs4)CC3)cc(C3CC3)nc21`, the activity change was -9.59% (inactive).
The figure for `Cc1cc(Br)cn2c(Cc3ccccc3C(F)(F)F)c(C3CCCCC3)nc12` is -6.97% (inactive).
The figure for `CNc1cncc(-c2ccc(NS(C)(=O)=O)cc2)n1` is 0.0496% (inactive).
